Source: PubChem (The Scripps Research Institute Molecular Screening Center)
This is a sample that favours compounds with a hit; in the whole collection about 1.1% have one here.
HTR5A ag ctr = HTR5A agonism, opioid heterodimer counter-screen. AID 504692. activation, % at 9.3 µM. 340,000 compounds, 0.61% hits. HTR5A agonist assay, luminescence, cell-based; in the data active = activation mostly above about 9.5%, no sharp cut-off; inactive = mostly below about 7.6%
Target sequence (P47898 whole entry, looked up): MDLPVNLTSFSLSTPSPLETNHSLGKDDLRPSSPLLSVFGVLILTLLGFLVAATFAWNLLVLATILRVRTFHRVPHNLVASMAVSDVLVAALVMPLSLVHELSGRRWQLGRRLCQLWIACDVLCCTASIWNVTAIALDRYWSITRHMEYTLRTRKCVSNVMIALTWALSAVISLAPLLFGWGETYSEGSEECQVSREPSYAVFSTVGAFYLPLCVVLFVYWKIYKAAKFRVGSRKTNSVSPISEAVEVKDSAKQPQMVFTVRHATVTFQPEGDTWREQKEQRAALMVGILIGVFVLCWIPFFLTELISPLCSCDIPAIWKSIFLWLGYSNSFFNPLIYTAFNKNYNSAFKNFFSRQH
OPRM1-OPRD1 ag = OPRM1-OPRD1 heterodimerization agonism; cells, luminescence; 340,000 compounds, 0.3% hits; P35372+P41143; AID 504326; activation, % at 9.3 µM; in the data active = activation above about 18%
HTR5A inv ctr = counter-screen for OPRM1-OPRD1 inverse agonists: human HTR5A inverse agonism; P47898; HTR5A cell line, luminescence; inhibition, % at 9.3 µM; 340,000 compounds, 0.083% hits; AID 504634; in the data active = inhibition mostly above about 23%, no sharp cut-off; inactive = mostly below about 18%
MOR-DOR inv ag = inverse agonists of human mu-delta opioid receptor heterodimerization | P35372+P41143 | cell-based MOR-DOR heterodimer luminescence, inverse agonism | inhibition, % at 9.3 µM | 340,000 compounds, 0.21% hits | AID 504357; in the data active = inhibition above about 22%, passing the limit was not always enough
MOR-DOR inv conf = OPRM1-OPRD1 heterodimer inverse agonism, confirmation. shares compounds with MOR-DOR inv ag. cells expressing OPRM1/OPRD1 heterodimer, luminescence. inhibition, % at 9.3 µM. 580 compounds, 20% hits. AID 504900; in the data active = inhibition above about 32%
HTR5A inv count = HTR5A inverse agonism, opioid heterodimer counter-screen | inhibition, % at 9.3 µM | 580 tested, under 10 active | HTR5A-expressing cells, luminescence | shares compounds with MOR-DOR inv ag; call rule not given here
Numbers stand for hits; . = inactive; / = no result given.

SMILES | HTR5A ag ctr | OPRM1-OPRD1 ag | HTR5A inv ctr | MOR-DOR inv ag | MOR-DOR inv conf | HTR5A inv count
Cc1ccc(C(=O)COC(=O)CNC(=O)C(c2ccccc2)c2ccccc2)cc1[N+](=O)[O-] | . | . | . | 66 | 41 | .
Fc1cccc(NCCc2c[nH]c3ccccc23)n1 | . | . | . | . | / | /
S=C(Nc1ccc(Cl)cc1)c1nc2ccccc2s1 | . | . | . | . | / | /
Cc1cc(C)nc(NNS(=O)(=O)c2ccc(Cl)cc2)n1 | . | . | . | 45 | . | .
Cc1cc(/C=C2\SC(=S)N(C)C2=O)c(C)n1-c1ccccc1O | . | . | . | . | / | /
Cc1cnn(CCC(=O)NNC(=S)Nc2ccc(F)cc2)c1 | . | . | . | 31 | 40 | .
Cc1ccc(C(=O)OCC(=O)c2ccc(S(=O)(=O)N3CCCCC3)cc2)o1 | . | . | . | 52 | . | .
Cc1ccc(C)c(S(=O)(=O)N=Nc2c(O)[nH]c3ccccc23)c1 | . | . | . | 46 | . | .
O=C(Cc1ccccc1)NCC(=O)OCC(=O)c1ccc(Cl)c([N+](=O)[O-])c1 | . | . | . | 90 | 70 | .
COc1ccc(N2C(=O)c3ccccc3NC2c2ccc(OC)c(CSc3ccccn3)c2)cc1 (stereo not given) | . | . | . | . | / | /
COCC(C)OC(=O)c1c(N)n(CC(C)C)c2nc3ccccc3nc12 (stereo not given) | . | . | . | 59 | 37 | .
O=C(CNC(=O)C1CCCCC1)OCC(=O)c1cccc(Cl)c1 | . | . | . | 36 | . | .
COc1ccc(N=Cc2[nH]c3ccccc3c2O)cc1 | . | . | . | 30 | . | .
CCOC(=O)c1ccc(-n2c(N)c(C(=O)NCC3CCCO3)sc2=S)cc1 (stereo not given) | . | . | . | 34 | . | .
Cc1cc(C)nc(NNS(=O)(=O)c2ccc(F)c(Cl)c2)n1 | . | . | . | 44 | 62 | .
CCOc1ccc(OCC(=O)N(CCC2=CCCCC2)c2c(N)n(Cc3ccccc3)c(=O)[nH]c2=O)cc1 | . | . | . | . | / | /
C=CCn1c(N)c(C(=O)OC(C)CC)c2nc3ccccc3nc21 (stereo not given) | . | . | . | . | / | /
CCn1nc(C)cc1C(=O)n1nc(C)c(Sc2ncccn2)c1C | . | . | . | . | / | /
O=C1NC[C@@H](c2ccccc2)OC(=O)[C@@H](Cc2ccc(F)cc2)CC/C=C/C[C@@H]1CC(=O)N(CCO)Cc1ccccc1 | . | . | . | 34 | . | .
Cc1[nH][nH]c(=O)c1C(c1c(C)[nH][nH]c1=O)c1cn(Cc2ccc(F)cc2)c2ccccc12 | . | . | . | 43 | . | .
Cc1nc(CNC(=O)CC2C(=O)NCCN2Cc2cccc(Oc3ccccc3)c2)cs1 (stereo not given) | . | . | . | . | / | /
Cn1cccc1C(C#N)c1cccc(F)c1C#N (stereo not given) | . | . | . | 37 | . | .
O=C(Nc1ccccc1)C1C2/C=C\CCCCC21 (stereo not given) | . | . | . | . | / | /
N/C(=N\OC(=O)c1ccc(Cl)cc1Cl)c1cccnc1 | . | . | . | . | / | /
C[N+](C)(C)CCC(=O)N1C/C(=C/c2ccccc2)C(=O)/C(=C\c2ccccc2)C1 | . | . | . | . | / | /
SMILES | HTR5A ag ctr | OPRM1-OPRD1 ag | HTR5A inv ctr | MOR-DOR inv ag | MOR-DOR inv conf | HTR5A inv count
Cc1ccc(NC(=S)NNc2ncc(C(F)(F)F)cc2Cl)cc1 | . | . | . | 55 | . | .
O=C1C(=O)N(CCN2CCCCC2)c2ccccc21 | . | . | . | 72 | 74 | .
O=C(COC(=O)CN1C(=O)C(=O)c2ccccc21)OCN1C(=O)c2ccccc2C1=O | . | . | . | 40 | . | .
COc1ccc(CN2C(=NC(=O)C3CC3)SC3CS(=O)(=O)CC32)cc1OC (stereo not given) | . | . | . | . | / | /
O=C(NCCc1c[nH]c2ccccc12)c1cccc(S(=O)(=O)Nc2ccccc2Cl)c1 | . | . | . | . | / | /
Cc1cc(C(=O)NNc2ccc(F)cc2)no1 | . | . | . | 36 | . | .
COCCN=C1N[C@@H](c2cccc(C(F)(F)F)c2)C(C(=O)OC)=C(C)N1Cc1ccccc1 | . | . | . | . | / | /
Cc1ccc(-c2nc(COC(=O)C3=NN(c4ccccc4)C(=O)CC3)cs2)cc1 | . | . | . | . | / | /
CC(=O)N(C)c1ccc(N=C2C(=O)Nc3ccccc32)cc1 | . | . | . | 57 | . | .
CCN1C(=O)C(O)(C2COC(C)(C)CC2=O)c2cc(Br)ccc21 (stereo not given) | . | . | . | 56 | . | .
O=C(CN1C(=O)NC2(CCc3ccccc32)C1=O)Nc1ccc(Br)cc1F (stereo not given) | . | . | . | . | / | /
Cc1cccc(N2CCN(S(=O)(=O)c3ccc4c(c3)NC(=O)C(C)S4)CC2)c1C (stereo not given) | . | . | . | . | / | /
COc1ccc(NS(=O)(=O)c2ccc(F)c(Cl)c2)cn1 | . | . | . | . | / | /
CN(C)c1ccc(N=Nc2ccc(S(N)(=O)=O)cc2)cc1 | . | . | . | . | / | /
CCN(CC(=O)Nc1ccccc1C(F)(F)F)C(=O)c1ccccc1OCc1ccc(F)cc1 | . | . | . | . | / | /
Cc1ccc(NC(=S)NNc2ncc(C(F)(F)F)cc2Cl)c(C)c1 | . | . | . | 49 | . | .
COc1ccc(S(=O)(=O)N2CCOCC2)cc1C(=O)NCc1c(C)nn(Cc2ccccc2)c1C | . | . | . | . | / | /
CC(Oc1ccccc1)C(=O)N=Nc1c(O)[nH]c2ccc([N+](=O)[O-])cc12 (stereo not given) | . | . | . | 45 | . | .
CCCCCC(=O)NNC(=S)NC(=O)c1ccccc1[N+](=O)[O-] | . | . | . | 30 | . | .
O=C(CCCCCn1c(=S)[nH]c2cc3c(cc2c1=O)OCO3)N1CCN(c2ccccc2)CC1 | . | . | . | . | / | /
CCN(C[C@H]1N[C@@](CC)(C(=O)OC)[C@H]2C(=O)N(C)C(=O)[C@@H]12)C(=O)c1ccc(C(C)(C)C)cc1 | . | . | . | . | / | /
CN1C(=O)/C(=C/c2ccc(O)c([N+](=O)[O-])c2)N(C)C1=S | . | . | . | 33 | . | .
C/C(CC(=O)NCc1ccco1)=N\NC(=O)c1ccc([N+](=O)[O-])cc1Cl | . | . | . | . | / | /
Cc1ccc(C(=O)COc2cc(C)nc3nncn23)cc1 | . | . | . | . | / | /
O=C(OCC(=O)N1CCc2ccccc21)c1c2c(nc3ccccc13)CCCC2 | . | . | . | . | / | /
SMILES | HTR5A ag ctr | OPRM1-OPRD1 ag | HTR5A inv ctr | MOR-DOR inv ag | MOR-DOR inv conf | HTR5A inv count
Cc1cccc(OCCN2C(=O)C(=O)c3cc(C)ccc32)c1 | . | . | . | 30 | . | .
O=C1C(=O)N(Cc2cccs2)c2ccccc21 | . | . | . | 48 | . | .
Cc1cc(NC(=O)CSCC(=O)OCC(=O)c2cccc(Br)c2)no1 | . | . | . | 27 | . | .
O=C1CSC(=S)N1Cc1cccs1 | . | . | . | . | / | /
Cc1cc(C(=O)NCC(c2ccco2)N(C)C)no1 (stereo not given) | . | . | . | . | / | /
COc1ccc(NC(=O)c2sc(NC(=O)COc3ccccc3)nc2C)cc1 | . | . | . | . | / | /
COc1cc([N+](=O)[O-])cc(/C=N/NC(=O)c2ccc(C)nc2)c1O | . | . | . | 22 | . | .
